JMJD2A Tudor = inhibitors of human JMJD2A Tudor domain; AID 504339; Potency, µM (doses to about 114 µM), actives largely listed as inhibitors; AlphaScreen JMJD2A-Tudor / H3K4me3 peptide binding; 390,000 compounds, 4.4% hits; note: nearly all actives have a fitted effect of over 50% in size
12-LOX inh = blocks human arachidonate 12S-lipoxygenase | Potency, µM (series often up to 108 µM), most hits filed as inhibitors | 580,000 compounds, 1.1% hits | AID 1671190 | purified 12hLO, xylenol orange hydroperoxide absorbance | P18054
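Purified human 12hLO at 150 nM in 25 mM Hepes, 0.01% Triton X-100, pH 7.0, preincubated 15 min at room temperature with compound. Reaction started with 40 uM arachidonic acid, 30 min at room temperature. Hydroperoxide measured by Fe-xylenol orange, 573/405 nm absorbance ratio.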
G9a inh = G9a (human) methyltransferase inhibition; G9a H3K9 monomethylation, AlphaScreen, 2 h; Potency, µM (highest dose often 102 µM), hits mostly inhibitors; 350,000 compounds, 8.8% hits; AID 504332; note: nearly all actives have a fitted effect of over 75% in size
Target sequence (Q96KQ7 913-1193 limits assumed): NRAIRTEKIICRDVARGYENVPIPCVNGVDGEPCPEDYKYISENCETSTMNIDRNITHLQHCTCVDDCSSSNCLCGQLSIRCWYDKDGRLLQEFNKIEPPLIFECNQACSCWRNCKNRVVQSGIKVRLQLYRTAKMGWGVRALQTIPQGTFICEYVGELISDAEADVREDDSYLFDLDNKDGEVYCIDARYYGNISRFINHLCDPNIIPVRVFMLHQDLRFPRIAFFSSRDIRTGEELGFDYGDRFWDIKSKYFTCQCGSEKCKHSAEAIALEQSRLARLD
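Chemiluminescent proximity detection of H3K9 monomethylation, read after 10 min bead incubation in the dark. Reaction: 20 nM G9a, 500 nM biotin-H3K9 peptide, 20 uM SAM cofactor, 2 h, room temperature, following 15 min enzyme-compound preincubation.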
PLK1 PBD block = PLK1 (human) polo-box domain binding inhibition; P53350; Plk1 PBD binding of FITC phosphopeptide, fluorescence polarization; Potency, µM, most hits filed as inhibitors; 360,000 compounds, 2.8% hits; note: series mostly up to about 57 µM; nearly all actives have a fitted effect of over 65% in size
HP1b binding inh = blocks HP1-beta chromodomain binding to methylated histone tails. P83916. AlphaScreen HP1-beta / biotin-H3K9me3 peptide binding. Potency, µM (titrated, usually from 114 µM), most hits filed as inhibitors. 390,000 compounds, 0.56% hits; note: nearly all actives have a fitted effect of over 70% in size
Target sequence (P83916 whole entry, looked up): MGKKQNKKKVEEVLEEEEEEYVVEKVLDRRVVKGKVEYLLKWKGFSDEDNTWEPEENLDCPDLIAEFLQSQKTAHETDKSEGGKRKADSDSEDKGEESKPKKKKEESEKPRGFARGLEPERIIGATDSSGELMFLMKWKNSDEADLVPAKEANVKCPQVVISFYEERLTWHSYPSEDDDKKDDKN
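HP1-beta protein (50 nM final) preincubated 30 min at room temperature with biotinylated H3(1-18)K9me3 peptide (50 nM) in PBS pH 7.4, 0.01% Tween-20, then compound added for 30 min. AlphaScreen streptavidin donor/nickel chelate acceptor beads (10 ug/mL final), 30 min dark, luminescence read.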
BAZ2B inh = inhibitors of human BAZ2B bromodomain. 360,000 compounds, 4.4% hits. AID 504333. Q9UIF8. AlphaScreen BAZ2B-H3K14Ac peptide displacement. Potency, µM (series often up to 114 µM), actives largely listed as inhibitors; note: nearly all actives have a fitted effect of over 60% in size
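AlphaScreen displacement: compounds (up to 110uM) incubated 30 min at room temperature with a preformed 50 nM BAZ2B/50 nM biotinylated H3K14Ac peptide complex in PBS pH 7.4 with Tween-20. Donor and acceptor beads at 10 ug/mL final added, 20 min light-protected before reading.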
A number is an active result; – = inactive; ? = inconclusive; · = no result given; [ ] = dose if it differs, or a comment. Only some compounds are listed: those with a hit (about 9% of all), similar ones and a draw of the others. Calls come from the whole dose curve; as a rule, active = well fitted curve in the direction sought with a large enough effect; inconclusive = small, poorly fitted or top-dose-only effect, or another doubt; inactive = no such curve, though single readings can be large; an effect the other way counts as inactive or inconclusive.

SMILES	JMJD2A Tudor	12-LOX inh	G9a inh	PLK1 PBD block	HP1b binding inh	BAZ2B inh
Cc1ccc(NC(=O)CN(C)CC(=O)Nc2ccccc2C(=O)Nc2ccccc2)cc1	–	–	–	–	–	·
COc1ccccc1-n1c(SC)nc2c(sc(=S)n2-c2ccccc2)c1=O	–	–	–	–	–	–
CCN(CC)CCOC(=O)c1ccc(NC(=O)CCCN2C(=O)/C(=C/c3cccs3)SC2=S)cc1	40µM	?	·	–	?	–
CC(C)CC(C(=O)Nc1oc(-c2ccco2)c(-c2ccco2)c1C#N)N1C(=O)c2ccccc2C1=O (configuration not stated)	?	?	22µM	–	–	32µM
COc1ccc(NC(=O)N(C)C[C@H]2Oc3c(NS(=O)(=O)c4cccs4)cccc3C(=O)N([C@H](C)CO)C[C@@H]2C)cc1	–	–	·	–	–	·
CCOc1ccc(C(=O)Nc2cc(C)ccn2)cc1	13µM	?	?	3µM	–	–
O=C1O/C(=C\c2ccccc2)c2ccccc21	–	–	–	?	–	–
O=C(CCS(=O)(=O)c1ccc(Br)s1)Nc1ccccc1Br	–	–	50.1µM	–	–	–
CCCN(CCC)Cc1cc(=O)oc2cc(C)c(Cl)cc12	·	40µM	·	–	·	·
COc1ccc(CC(=O)NC(C)c2nnc(SCC(=O)c3ccc(Br)cc3)n2C)cc1 (configuration not stated)	–	–	40µM	–	–	–
CCOc1ccc(S(=O)(=O)[C@H]2CS(=O)(=O)C[C@@H]2N2CCN(c3ccccc3)CC2)cc1	·	–	·	·	·	·
O=C1[C@@H]2Cc3c([nH]c4ccccc34)C(c3ccccc3)N2C(=O)CN1C1CCN(Cc2ccccc2)CC1 (some centres not stated)	?	–	79µM	–	–	32µM
COc1ccc(CN2CCC(C(=O)N3CCCC(C)C3)CC2)cc1OC (configuration not stated)	17.8µM	–	17.8µM	–	–	50.1µM
N#Cc1cccc(NC(=O)COC(=O)CCc2nc3ccccc3c(=O)[nH]2)c1	–	–	13µM	–	–	–
Cn1c(CSc2nc3ccccc3s2)nnc1SCC(=O)NCc1ccccn1	–[11.4 µM]	–	–	–	–	–
CCCCCCc1cc2cc(C(=O)NC)c(=N)oc2cc1O	–	–	–	3.4µM	–	–
COc1ccc(/C(C#N)=C/c2ccccn2)cc1	–	–	–[2.33 µM]	–	–	–
O=C(Oc1ccccc1-c1nnco1)c1ccc(Cl)cc1	–	–	–	–	–	–
Cc1c(C(=O)N2CCCC2)oc2c1-c1[nH]ncc1CC2	–	?	50µM	–	–	–
CS(=O)(=O)N(C1CC1)C1CCOC2(CCN(C(=O)c3ccncc3)CC2)C1 (configuration not stated)	·	–	·	·	·	·
O=C(C1CC1)N(CCN(Cc1ccccc1)C(=O)C1CC1)Cc1ccccc1	–[11.4 µM]	–	·	27µM	–	–
O=[N+]([O-])c1cc(-c2cnc3ccccc3n2)ccc1Cl	–	–	–	?	–	–
CN1CCCCCCN(S(=O)(=O)N(C)C)[C@H]2CCC[C@H]2C1=O	·	–	·	·	·	·
NCCN1C(=O)CO[C@H](c2ccc(NC(=O)C3CCOCC3)cc2)[C@H]1CO	·	–	·	·	·	·
Fc1ccc(C2=CC(c3ccc(F)cc3)n3c(nc4ccccc43)N2)cc1 (configuration not stated)	–	–	18µM	·	–	–
SMILES	JMJD2A Tudor	12-LOX inh	G9a inh	PLK1 PBD block	HP1b binding inh	BAZ2B inh
Cc1cc(-c2cccnc2)c(C#N)c(SCC#N)n1	–	–	–	–	–	–
C#CCOCCOCCOCCNc1nc(N2CCN(C(=O)CCCCCCCCCCNC(=O)[C@@H](CCC(=O)O)n3cc(CCCCCN)nn3)CC2)nc(N2CCN(C(=O)CCCCCCCCCCNC(=O)[C@H](CCCCN)n3cc(C[C@@H](C)CC)nn3)CC2)n1	56µM	·	–[2.33 µM]	–	–	?
Cc1nc(Nc2ccccc2)sc1C(=O)Nc1ccccc1	–	?	·	–	–	–
COc1cccc(-c2nc(N3CCC(C)CC3)c3ccccc3n2)c1O	56µM	?	35µM	–	–	?
O=C(c1ccc(OC2CCN(Cc3ccccc3C(F)(F)F)CC2)cc1)N1CCCCC1	–	?	?	–	–	–
Cn1nc(-c2ccccc2)c(CSc2ccccc2)c1Cl	–	–	–[12.7 µM]	–	–	–
COc1ccc(OC)c(N(CC(=O)NCCSc2ccccc2)S(C)(=O)=O)c1	–	–	–	–	–	–
COc1ccccc1CNC1(Cc2cc(COc3ccccc3)on2)COC1	·	–	·	·	·	·
CCN(CCCNC(=O)CN1C(=O)COc2ccccc21)c1cccc(C)c1	?	?	22µM	–	–	?
Cc1[nH]c2ccccc2c1C(=O)C(=O)N1CCC(C(=O)N2CCCC2)CC1	·	–	·	·	·	·
O=C1NCCC/C1=N/Nc1cc(F)ccc1F	–	–	–	–	–	–
CCOc1ccc(/C=N/NS(=O)(=O)c2ccc(C)cc2)cc1OC	–	–	?	–	–	–
Cc1cc(C(=O)COC(=O)Cc2c(F)cccc2Cl)c(C)n1C	·	–	·	–	·	·
CN(CC(=O)Nc1cccc(F)c1)C(=O)c1cccnc1Sc1ccccc1Cl	–	–	–	–	–	–
COc1ccc2oc(C(=O)Nc3ccc(N4CCOCC4)cc3)c(C)c2c1	?	?	50µM	–	–	50µM
Cc1cc(C(=O)CN2C(=O)NC3(CCCCC3)C2=O)c(C)n1-c1ccc2c(c1)OCO2	56.2µM	–	–	23.8µM	?	?
CCCOc1ccc(C2C(=O)N(C3CCCCC3)CC(=O)N2CCC)cc1OC (configuration not stated)	–	–	–	–	–	–
COc1ccccc1C1(CC(=O)N2CCOCC2)CCOC(C(C)C)C1 (configuration not stated)	–[11.4 µM]	–	50.1µM	?	–	?
CSc1nc(-c2ccco2)nn1C(=O)c1ccc(C)cc1	–	–	44.7µM	?	–	–
CCC(C)(C)n1nnnc1C(c1ccc(OC)c(OC)c1)N1CCN(c2ccc(OC)cc2)CC1 (configuration not stated)	28µM	?	11µM	–	–	50µM
CCOc1ccc(CCNC(=O)C2CCN(S(=O)(=O)CC)CC2)cc1OCC	–	–	–[12.7 µM]	–	–	–
Cc1cccc(-c2nc3cc(NC(=O)c4ccco4)ccc3o2)c1	·	–	·	·	·	·
Oc1ccccc1CNCCCN1CCOCC1	4.47µM	?	8.91µM	–	–	?
COc1ccc2[nH]c(=O)cc(C(=O)O)c2c1	?	–	35.5µM	–	–	50.1µM
O=C(COC(=O)Cn1ccc(=O)[nH]c1=O)Nc1ccc(F)cc1	–	–	·	–	–	·
O=C(/C=C/c1ccccc1[N+](=O)[O-])NNC(=O)c1ccncc1	–	–	–[2.33 µM]	–	–	–
O=C(CCCC1=NS(=O)(=O)c2ccccc2N1)N1CCN(c2ccc([N+](=O)[O-])cc2)CC1	–	–	–	–	–	?
CCCCc1nnc(NC(=O)CCN2C(=O)C3CC=CCC3C2=O)s1 (configuration not stated)	–	–	–[12.7 µM]	–	–	–
COc1cccc(-n2ccnc2SCC(=O)Nc2ccccc2)c1	?	–	?	3µM	?	?
CN(CCc1ccccn1)C1CCCN(S(=O)(=O)c2ccccc2)C1 (configuration not stated)	–	?	–	–	–	–

Screening results as filed in PubChem BioAssay.
